Assay results from PubChem BioAssay AID1159580 (chemical genetic matrix, 2015).
Several values for one entry are separate records, joined by “and”; a condition that tells them apart may be missing. Equal entries are not always repeated. Out of some 5,500 compounds screened, about 2,000 (36%) were called active. Another 18% or so got no clear call; they are omitted. No stated cut-off is given here; in the data, active means normalized growth mostly below about 0.91 (no sharp cut-off); inconclusive means no clear call, values can overlap the other calls; inactive means mostly above about 0.92. This is one part of the list.

Assay: chemical genetic growth profiling, strain panel (AID 1159580);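 further: tested at 20 µM; growth read once vehicle control cultures reached saturation at 30 °C; 1 = growth at the plate median or of vehicle wells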
Details: growth OD

Measured: normalized growth

CC(C)C1=CC2=CCC3[C@](C)(CCC[C@]3(C)C(=O)O)C2CC1 (stereo not given in full)
0.782 (active) and 0.89 (inactive): S. cerevisiae deletion strains, locus YJL095W, strain BCK1, stronger effect = lower value
0.996 (inactive) and 0.843 (active): S. cerevisiae deletion strains, locus YHR030C, strain SLT2, stronger effect = lower value
inactive: S. cerevisiae deletion strains, locus YAL013W, strain DEP1, stronger effect = lower value 0.957 | S. cerevisiae deletion strains, locus YBR021W, strain FUR4, stronger effect = lower value 1.03 | S. cerevisiae deletion strains, locus YBR229C, strain ROT2, stronger effect = lower value 0.935 | S. cerevisiae deletion strains, locus YCL029C, strain bik1, stronger effect = lower value 0.995 | S. cerevisiae deletion strains, locus YDL035C, strain GPR1, stronger effect = lower value 0.918 | S. cerevisiae deletion strains, locus YDL074C, strain BRE1, stronger effect = lower value 0.923 | S. cerevisiae deletion strains, locus YDL101C, strain DUN1, stronger effect = lower value 0.946 | S. cerevisiae deletion strains, locus YDL134C, strain PPH21, stronger effect = lower value 0.935 | S. cerevisiae deletion strains, locus YDL185W, strain tfp1, stronger effect = lower value 0.975 | S. cerevisiae deletion strains, locus YDL192W, strain arf1, stronger effect = lower value 0.939 | S. cerevisiae deletion strains, locus YDR101C, strain arx1, stronger effect = lower value 1.05 | S. cerevisiae deletion strains, locus YDR150W, strain NUM1, stronger effect = lower value 0.981 | S. cerevisiae deletion strains, locus YDR318W, strain mcm21, stronger effect = lower value 0.925 | S. cerevisiae deletion strains, locus YDR388W, stronger effect = lower value 0.981 | S. cerevisiae deletion strains, locus YDR502C, strain sam2, stronger effect = lower value 0.952 | S. cerevisiae deletion strains, locus YEL061C, strain CIN8, stronger effect = lower value 0.97 | S. cerevisiae deletion strains, locus YER110C, stronger effect = lower value 0.99 | S. cerevisiae deletion strains, locus YER155C, strain BEM2, stronger effect = lower value 1.02 | S. cerevisiae deletion strains, locus YER167W, strain BCK2, stronger effect = lower value 0.994 | S. cerevisiae deletion strains, locus YGL078C, strain dbp3, stronger effect = lower value 0.978 | S. cerevisiae deletion strains, locus YGL086W, strain mad1, stronger effect = lower value 1.02 | S. cerevisiae deletion strains, locus YGL248W, strain PDE1, stronger effect = lower value 0.928 | S. cerevisiae deletion strains, locus YGR135W, strain pre9, stronger effect = lower value 0.94 | S. cerevisiae deletion strains, locus YGR252W, strain gcn5, stronger effect = lower value 0.986 | S. cerevisiae deletion strains, locus YHR079C, strain IRE1 (second series), stronger effect = lower value 0.974 | S. cerevisiae deletion strains, locus YHR094C, strain hxt1, stronger effect = lower value 0.976 | S. cerevisiae deletion strains, locus YHR129C, strain ARP1, stronger effect = lower value 0.967 | S. cerevisiae deletion strains, locus YHR200W, strain rpn10, stronger effect = lower value 0.995 | S. cerevisiae deletion strains, locus YIL066C, strain RNR3, stronger effect = lower value 0.937 | S. cerevisiae deletion strains, locus YIL073C, strain SPO22, stronger effect = lower value 0.902 | S. cerevisiae deletion strains, locus YIL125W, strain kgd1, stronger effect = lower value 1 | S. cerevisiae deletion strains, locus YIR030C, strain dcg1, stronger effect = lower value 0.974 | S. cerevisiae deletion strains, locus YJL134W, strain LCB3, stronger effect = lower value 0.977 | S. cerevisiae deletion strains, locus YJL168C, strain set2, stronger effect = lower value 0.977 | S. cerevisiae deletion strains, locus YJL187C, strain SWE1 (second series), stronger effect = lower value 0.96 | S. cerevisiae deletion strains, locus YJR043C, strain POL32, stronger effect = lower value 1.02 | S. cerevisiae deletion strains, locus YJR066W, strain TOR1, stronger effect = lower value 0.857 | S. cerevisiae deletion strains, locus YKL009W, strain mrt4, stronger effect = lower value 0.958 | S. cerevisiae deletion strains, locus YKL068W, stronger effect = lower value 0.971 | S. cerevisiae deletion strains, locus YKL085W, strain MDH1 (second series), stronger effect = lower value 0.966 | S. cerevisiae deletion strains, locus YKL085W, strain MDH1, stronger effect = lower value 0.966 | S. cerevisiae deletion strains, locus YKL190W, strain CNB1, stronger effect = lower value 0.958 | S. cerevisiae deletion strains, locus YKR001C, strain vps1, stronger effect = lower value 1.01 | S. cerevisiae deletion strains, locus YLR058C, strain SHM2, stronger effect = lower value 0.944 | S. cerevisiae deletion strains, locus YLR102C, strain apc9, stronger effect = lower value 0.985 | S. cerevisiae deletion strains, locus YLR113W, strain HOG1, stronger effect = lower value 0.859 | S. cerevisiae deletion strains, locus YLR268W, strain sec22, stronger effect = lower value 1.01 | S. cerevisiae deletion strains, locus YLR330W, strain CHS5, stronger effect = lower value 0.984 | S. cerevisiae deletion strains, locus YLR342W, strain FKS1 (second series), stronger effect = lower value 0.859 | S. cerevisiae deletion strains, locus YLR371W, strain rom2, stronger effect = lower value 0.992 | S. cerevisiae deletion strains, locus YML016C, strain PPZ1, stronger effect = lower value 0.966 | S. cerevisiae deletion strains, locus YML032C, strain rad52, stronger effect = lower value 0.949 | S. cerevisiae deletion strains, locus YML124C, strain tub3, stronger effect = lower value 0.979 | S. cerevisiae deletion strains, locus YMR078C, strain ctf18, stronger effect = lower value 0.974 | S. cerevisiae deletion strains, locus YMR223W, strain ubp8, stronger effect = lower value 0.923 | S. cerevisiae deletion strains, locus YNL067W, strain RPL9B, stronger effect = lower value 0.972 | S. cerevisiae deletion strains, locus YNL153C, strain GIM3, stronger effect = lower value 0.967 | S. cerevisiae deletion strains, locus YNL183C, strain NPR1, stronger effect = lower value 0.894 | S. cerevisiae deletion strains, locus YNL233W, strain BNI4, stronger effect = lower value 0.987 | S. cerevisiae deletion strains, locus YNL250W, strain rad50, stronger effect = lower value 0.963 | S. cerevisiae deletion strains, locus YNL271C, strain bni1, stronger effect = lower value 0.963 | S. cerevisiae deletion strains, locus YNL298W, strain CLA4, stronger effect = lower value 0.995 | S. cerevisiae deletion strains, locus YNL307C, strain MCK1, stronger effect = lower value 0.945 | S. cerevisiae deletion strains, locus YNR052C, strain pop2, stronger effect = lower value 0.95 | S. cerevisiae deletion strains, locus YOL006C, strain TOP1, stronger effect = lower value 0.937 | S. cerevisiae deletion strains, locus YOL012C, strain htz1 1.21 | S. cerevisiae deletion strains, locus YOL147C, strain pex11, stronger effect = lower value 0.987 | S. cerevisiae deletion strains, locus YOR061W, strain CKA2, stronger effect = lower value 0.921 | S. cerevisiae deletion strains, locus YOR069W, strain VPS5, stronger effect = lower value 0.972 | S. cerevisiae deletion strains, locus YOR136W, strain idh2, stronger effect = lower value 0.999 | S. cerevisiae deletion strains, locus YOR144C, strain elg1, stronger effect = lower value 0.982 | S. cerevisiae deletion strains, locus YOR316C, strain cot1, stronger effect = lower value 0.979 | S. cerevisiae deletion strains, locus YPL241C, strain CIN2, stronger effect = lower value 0.967 | S. cerevisiae deletion strains, locus YPR119W, strain clb2, stronger effect = lower value 0.977 | S. cerevisiae deletion strains, locus YPR141C, strain kar3, stronger effect = lower value 0.958 | S. cerevisiae deletion strains, locus YPR163C, strain tif3, stronger effect = lower value 0.976 | S. cerevisiae deletion strains, locus YPR167C, strain met16, stronger effect = lower value 0.98 | S. cerevisiae deletion strains, strain wtn01, stronger effect = lower value 1.06 | S. cerevisiae strains, strain wild type, stronger effect = lower value 0.962
active: S. cerevisiae deletion strains, locus YDR162C, strain NBP2, stronger effect = lower value 0.724 | S. cerevisiae deletion strains, locus YHR079C, strain IRE1, stronger effect = lower value 0.851 | S. cerevisiae deletion strains, locus YLR039C, strain RIC1, stronger effect = lower value 0.637 | S. cerevisiae deletion strains, locus YLR262C, strain YPT6, stronger effect = lower value 0.542 | S. cerevisiae deletion strains, locus YLR418C, strain cdc73, stronger effect = lower value 0.781 | S. cerevisiae deletion strains, locus YMR307W, strain GAS1, stronger effect = lower value 0.502 | S. cerevisiae deletion strains, locus YOR184W, strain ser1, stronger effect = lower value 0.801 | S. cerevisiae deletion strains, locus YOR231W, strain MKK1, stronger effect = lower value 0.859 | S. cerevisiae deletion strains, locus YPL256C, strain CLN2, stronger effect = lower value 0.824
